Data published in PubChem BioAssay AID651687 (Broad Institute, 2012).
Values joined by “and” are separate entries in the source; they are usually repeats but may differ in a detail not shown here. Equal entries are not always repeated. Among all 350,000 compounds or so, about 600 (0.17%) were called active. The full list was thinned out, with actives kept by preference. Values without a mark were called inactive.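 How the source made its calls: active means every replicate shows inhibition of at least 40%; inconclusive means mean inhibition at least 40% but some replicate below; inactive means the rest.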

Assay: inhibitors of PGC1a acetylation signal, primary screen, cell-based, U2OS, AlphaScreen, inhibitor mode (AID 651687);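 further: 0% = neutral control wells and 100% = positive control wells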
Conditions: AlphaScreen anti-acetyl-lysine, at 15.6 µM, hits give high values, with virally co-expressed GCN5 acetyltransferase

SMILES	inhibition
COc1ccc(NC(=O)N2C[C@H](O)COC[C@H]3O[C@@H](CC(=O)NC4Cc5ccccc5C4)CC[C@@H]32)cc1	1.58%
O=C(N/N=C\c1cc2c(cc1Cl)OCO2)c1ccc(Br)s1	-10.7%
C[C@@H]1CCCCO[C@@H](CN(C)C(=O)C2CCCCC2)[C@H](C)CN([C@H](C)CO)C(=O)c2cc(NC(=O)c3ccccc3)ccc2O1	-4.75%
O=[N+]([O-])c1c(NCCO)cc(Sc2nc3ccccc3s2)c2nonc12	45% (active)
COc1ccc(C(N)c2csc(NC(=O)Nc3cccc(C(F)(F)F)c3)n2)cc1 (stereo unspecified)	-29.2%
C[C@H](CO)N1C[C@H](C)[C@H](CN(C)Cc2ccccn2)Oc2ncc(C#CCc3ccccc3)cc2C1=O	-0.518%
C[C@H]1CN([C@@H](C)CO)C(=O)c2cccc(NC(=O)Nc3ccccc3)c2O[C@H]1CN(C)S(=O)(=O)c1ccc(F)cc1	-3.23%
COCC(=O)Nc1ccc2c(c1)OC[C@@H](C)N(Cc1cocn1)C[C@@H](C)[C@@H](OC)CN(C)C2=O	11.7%
O=C(C[C@H]1C=C[C@H](NC(=O)c2cnccn2)[C@@H](CO)O1)NCc1ccccc1F	-5.81%
Cc1noc(C)c1NC(=O)Nc1ccc2c(c1)C(=O)N([C@H](C)CO)C[C@@H](C)[C@@H](CN(C)S(=O)(=O)c1ccc(Cl)cc1)OCCCC[C@H](C)O2	0.953%
CCNC(=O)Nc1ccc2c(c1)C(=O)N(C)[C@@H]1CC[C@@H](CC(=O)NC3CCCCC3)O[C@H]1CO2	1.93%
CO[C@@H]1CN(C)C(=O)c2ccc(NS(C)(=O)=O)cc2OC[C@H](C)N(C(=O)C2CC2)C[C@H]1C	-8.93%
Cc1cccc(-c2ccc(C3[C@@H]4CN(C(=O)Nc5ccc(C(F)(F)F)cc5)C[C@H]3N4)cc2)c1 (stereo partly specified)	92.4% (active) and 92.8% (active)
O=C(C1CCCCC1)N1C[C@@H]2N[C@H](C1)C2c1ccc(-c2cccc(F)c2)cc1 (stereo partly specified)	-62.3% and -12.6%
CC(C)NC(=O)Nc1ccc2c(c1)C(=O)N([C@@H](C)CO)C[C@@H](C)[C@H](CN(C)S(=O)(=O)c1ccccc1)OCCCC[C@@H](C)O2	124% (active)
N[C@@H](Cc1ccccc1)C(=O)N1CCOCC1	-8.48%
O=C(C[C@@H]1C[C@@H]2c3cc(NC(=O)c4ccc5c(c4)OCO5)ccc3O[C@@H]2[C@H](CO)O1)NCCc1ccccc1	-4.93%
COc1cccc(-c2cn(CC[C@@H]3CC[C@@H](NC(C)=O)[C@@H](CO)O3)nn2)c1	22.5%
CC1(C(=O)O)CCCN(C(=O)/C=C/c2ccccc2)C1 (stereo unspecified)	7.82%
C[C@@H]1CN([C@H](C)CO)S(=O)(=O)c2ccc(-c3ccc(C(=O)N(C)C)cc3)cc2O[C@@H]1CN(C)C(=O)Nc1ccccc1F	-11.4%
CC(=O)N(C)C[C@@H]1Oc2ncc(C#CCc3ccccc3)cc2C(=O)N([C@H](C)CO)C[C@H]1C	2.72%
